The entries come from a sample that favours hits as a whole.
ERK EGF inh: blocks ERK signaling stimulated by EGF. 0.41% of 130,000 active. AID 1454. Potency, µM (top dose mostly 11.5 µM), without a hit: at the top dose activity change, negative = inhibition, hits mostly inhibitors. HEK293-V1b, EGF-stimulated phospho-ERK AlphaScreen;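 also: potency is read from the fitted curve at half-maximal effect; plate controls were stimulated vehicle wells for no effect and unstimulated vehicle basal for full effect; nearly all actives have a fitted effect of over 55% in size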
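HEK293 cells stably expressing V1b receptor, serum-reduced (1% FBS) overnight, got compound for 30 min at 37C, then 25 nM EGF for 5 min. Lysate phospho-ERK read by AlphaScreen SureFire; AC50 from Hill fits.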
ERK pERK EGF: reduces EGF-stimulated ERK phosphorylation in HEK293 cells | shares compounds with ERK EGF inh | Potency, µM (top dose mostly 57.5 µM), for the others: at the top dose activity change, negative = inhibition, most hits filed as inhibitors | 60% of 60 active | HEK293 EGF-stimulated ERK phosphorylation, AlphaScreen
c-Raf inh: blocks human c-Raf kinase activity; c-Raf kinase inhibition, homogeneous biochemical assay; activity change, negative = inhibition, % at 76.9 µM; shares compounds with ERK EGF inh; 70 tested, under 10 active
MEK inh: ERK pathway inhibitors follow-up: human MEK1 kinase inhibition. shares compounds with ERK EGF inh. homogeneous MEK kinase activity assay, ERK pathway. Potency, µM (series often up to 76.9 µM), for inactives: at the highest dose activity change, negative = inhibition, actives largely listed as inhibitors. 70 tested, under 10 active
An asterisk follows results filed as active; [ ] = dose if it differs, or a comment. Calls follow the shape of the dose curve; as a rule, active = well fitted curve in the direction sought with a large enough effect; inconclusive = small, poorly fitted or top-dose-only effect, or another doubt; inactive = no such curve, though single readings can be large; an effect the other way counts as inactive or inconclusive.

Screening COc1ccc(C(=O)OC(COc2ccccc2)Cn2ccnc2)cc1 (centres undefined) returned ERK EGF inh 7.1µM*, ERK pERK EGF 14µM*, c-Raf inh -8 and MEK inh -15%.
For O=C(NC(=O)c1cccc(F)c1)Nc1nc(-c2ccc(F)cc2)cc(C(F)(F)F)n1 the results were ERK EGF inh -1%.
COc1ccc(N2C(=O)CN(Cc3cc(OC)c(OC)c(OC)c3)C2=S)cc1 was read as ERK EGF inh -5%.
For Cn1c(=O)cc(Nc2ccccc2)c2c(=O)n(-c3ccccc3)c(=O)n(-c3ccccc3)c21 the results were ERK EGF inh 5µM*, ERK pERK EGF 10µM*, c-Raf inh -5 and MEK inh -15%.
`Cc1cccc(CNc2ncnc3ccc(-c4cccc(NS(C)(=O)=O)c4)cc23)c1` gave ERK EGF inh 6.3µM*, ERK pERK EGF 11µM*, c-Raf inh inconclusive and MEK inh 1%.
O=C1C2CCCN2C(c2cccs2)N1c1ccc(F)cc1 (centres undefined) was read as ERK EGF inh -5%.
N#CC(=C(/N)Sc1ccccc1N)/C(C#N)=C(/N)Sc1ccccc1N was read as ERK EGF inh 0.89µM* and c-Raf inh -2.
Nc1nc(F)cc(NCc2ccccc2)n1 was read as ERK EGF inh -5%.
For CCC(CC)Nc1ccc(C(CC(N)=O)NC(=O)Cc2ccc(Br)cc2)cc1[N+](=O)[O-] (centres undefined) the results were ERK EGF inh -10%[57.5 µM].
For COc1ccc(N=C2C(=Nc3ccc(OC)cc3)N(c3ccc(OC)cc3)C(=S)N2C)cc1 the results were ERK pERK EGF 7.9µM*, c-Raf inh 6 and MEK inh -13%.
For Cc1ccc2nc(Nc3nc(CSc4nc5ccccc5s4)cc(=O)[nH]3)nc(C)c2c1 the results were ERK EGF inh 4%.
For COc1cc(/C=C2\C(=O)NN(c3ccccc3)C2=O)ccc1OCC(N)=O the results were ERK EGF inh 0%.
`CCOc1ccc(NC(=O)CCNS(=O)(=O)c2ccc3c(c2)CCC(=O)N3)cc1` gave ERK EGF inh 1%.
`COc1cc(OC)c(C2=NOC(C(=O)NCc3cccs3)C2)cc1Cl` (centres undefined) gave ERK EGF inh -5%.
For Oc1ccc(/C=N/Nc2ccnc3cc(Cl)ccc23)c(O)c1 the results were ERK EGF inh -2%[57.5 µM].
`C=C[C@]1(C)CC(=O)[C@@]2(O)[C@@]3(C)C(O)CCC(C)(C)C3C(O)C(OC(C)=O)[C@@]2(C)O1` (some centres undefined) gave ERK EGF inh inconclusive, ERK pERK EGF -16%, c-Raf inh -4 and MEK inh -19%.
Cc1cc(C(=O)COC(=O)CC2Sc3ccccc3NC2=O)c(C)n1-c1cccc(C(F)(F)F)c1 (centres undefined) was read as ERK EGF inh 5%.
Screening C=CCNC(=O)COC(=O)c1ccc(Cl)c(S(N)(=O)=O)c1 returned ERK EGF inh -13%.
For O=[N+]([O-])c1ccccc1N/N=C/c1ccc2c(c1)OCO2 the results were ERK EGF inh inconclusive, ERK pERK EGF inconclusive, c-Raf inh -10 and MEK inh -1%.
Screening N#CC(C#N)=C1C=CC=CN1/C(=C\c1ccco1)C(=O)c1ccc(Cl)cc1 returned ERK EGF inh 10µM*, ERK pERK EGF inconclusive, c-Raf inh -15 and MEK inh -19%.
Screening COC(=O)C1CSC(C(=O)OC)N1C(=O)CN1CCN(c2ccc(OC)cc2)CC1 (centres undefined) returned ERK EGF inh -3%.
`CN1CCC(=NNC(=O)CN(c2ccc(Oc3ccccc3)cc2)S(C)(=O)=O)CC1` gave ERK EGF inh 0%.
`COc1ccc(NC(=O)c2cccc(C#N)c2)cc1NS(=O)(=O)c1ccc(F)cc1` gave ERK EGF inh 2%.
COc1ccccc1/C=C/C(=O)N1CCCC1 was read as ERK EGF inh 19%.
`CC(C)=CCCC1(C)C=Cc2c(O)c3c(c(CC=C(C)C)c2O1)OC12C(=CCCC1C(C)(C)O[C@@]2(C/C=C(\C)C(=O)O)C(=O)O)C3=O` (some centres undefined) gave ERK EGF inh 13%.
Screening Cc1cc2ccccn2c1C(=O)c1cccc([N+](=O)[O-])c1 returned ERK EGF inh 6%.
`CS(=O)(=O)N1CCC[C@@]2(CCN(c3ccccc3)C2)C1` gave ERK EGF inh -1%.
For Cc1cc2nc(-c3ccncc3)cc(C(F)(F)F)n2n1 the results were ERK EGF inh 2%.
Screening CCOC(=O)c1c(C)oc(NC(=O)CCl)c1C(=O)OCC returned ERK EGF inh 1%.
Screening Cc1cccc(OCC(=O)N2CCN(C(=O)c3ccc([N+](=O)[O-])cc3)CC2)c1 returned ERK EGF inh -6%.
COC(=O)CCCC1=CC2=CC(=O)C(C)(OC(=O)c3cccs3)C(=O)C2=CN1c1ccc(OC)cc1 (centres undefined) was read as ERK EGF inh 5%[57.5 µM].
Screening c1ccc2c(c1)COC(CN1CCCCC1)OC2 returned ERK EGF inh -3%.

Source: PubChem BioAssay
